Reference: PubChem BioAssay AID1159580 (chemical genetic matrix, 2015)
Out of some 5,500 compounds screened, about 2,000 (36%) were called active. Another 18% or so got no clear call; they are omitted. Cut-off read from the data, not from the text of the source: active = normalized growth mostly below about 0.91 (no sharp cut-off); inconclusive = no clear call, values can overlap the other calls; inactive = mostly above about 0.92. Some of the results follow.

Experiment: chemical genetic growth profiling, strain panel (AID 1159580);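 note: tested at 20 µM; growth read once vehicle control cultures reached saturation at 30 °C; 1 = growth at the plate median or of vehicle wells; lower values mean less growth of the strain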
Details: S. cerevisiae deletion strains, growth OD
[1] = locus YAR019C, strain CDC15, active compounds read low
[2] = locus YBL105C, strain PKC1, active compounds read low
[3] = locus YBR135W, strain CKS1, active compounds read low
[4] = locus YBR136W, strain MEC1, active compounds read low
[5] = locus YBR160W, strain CDC28, active compounds read low
[6] = locus YDL017W, strain CDC7, active compounds read low
[7] = locus YDL028C, strain MPS1, active compounds read low
[8] = locus YDL101C, strain DUN1, active compounds read low
[9] = locus YDL108W, strain KIN28, active compounds read low
[10] = locus YDL132W, strain cdc53, active compounds read low
[11] = locus YDL214C, strain PRR2, active compounds read low
[12] = locus YDR052C, strain DBF4, active compounds read low
[13] = locus YDR054C, strain cdc34, active compounds read low
[14] = locus YDR226W, strain ADK1, active compounds read low
[15] = locus YDR477W, strain SNF1, active compounds read low
[16] = locus YER123W, strain YCK3, active compounds read low
[17] = locus YER133W, strain GLC7, active compounds read low
[18] = locus YFL009W, strain cdc4, active compounds read low
[19] = locus YFL029C, strain CAK1, active compounds read low
[20] = locus YFR003C, strain YPI1, active compounds read low
[21] = locus YFR019W, strain FAB1, active compounds read low
[22] = locus YFR028C, strain CDC14, active compounds read low
[23] = locus YGR040W, strain KSS1, active compounds read low
[24] = locus YGR052W, strain FMP48, active compounds read low
[25] = locus YGR092W, strain DBF2, active compounds read low
[26] = locus YHR030C, strain SLT2, active compounds read low
[27] = locus YHR079C, strain IRE1, active compounds read low
[28] = locus YHR082C, strain KSP1, active compounds read low
[29] = locus YHR205W, strain SCH9, active compounds read low
[30] = locus YIL147C, strain SLN1, active compounds read low
[31] = locus YJL095W, strain BCK1, active compounds read low
[32] = locus YJL128C, strain PBS2, active compounds read low
[33] = locus YJL157C, strain FAR1, active compounds read low
[34] = locus YJR016C, strain ILV3, active compounds read low
[35] = locus YJR066W, strain TOR1 (second series), active compounds read low
[36] = locus YJR066W, strain TOR1, active compounds read low
[37] = locus YKL048C, strain ELM1, active compounds read low
[38] = locus YKL067W, strain YNK1, active compounds read low
[39] = locus YKL101W, strain HSL1, active compounds read low
[40] = locus YKL193C, strain SDS22, active compounds read low
[41] = locus YKL203C, strain TOR2, active compounds read low
[42] = locus YLR113W, strain HOG1, active compounds read low
[43] = locus YLR133W, strain CKI1, active compounds read low
[44] = locus YLR403W, strain SFP1, active compounds read low
[45] = locus YML070W, strain DAK1, active compounds read low
[46] = locus YMR001C, strain CDC5, active compounds read low
[47] = locus YMR205C, strain PFK2 (second series), active compounds read low
[48] = locus YMR277W, strain FCP1, active compounds read low
[49] = locus YNL006W, strain LST8, active compounds read low
[50] = locus YNL020C, strain ARK1, active compounds read low
[51] = locus YNL161W, strain CBK1, active compounds read low
[52] = locus YNL183C, strain NPR1, active compounds read low
[53] = locus YNL207W, strain RIO2, active compounds read low
[54] = locus YNL222W, strain SSU72, active compounds read low
[55] = locus YNL307C, strain MCK1 (second series), active compounds read low
[56] = locus YOL078W, strain AVO1, active compounds read low
[57] = locus YOL136C, strain PFK27, active compounds read low
[58] = locus YOR061W, strain CKA2, active compounds read low
[59] = locus YOR119C, strain RIO1, active compounds read low
[60] = locus YOR231W, strain MKK1, active compounds read low
[61] = locus YOR329C, strain SCD5, active compounds read low
[62] = locus YPL031C, strain PHO85, active compounds read low
[63] = locus YPL153C, strain RAD53, active compounds read low
[64] = locus YPL204W, strain HRR25, active compounds read low
[65] = locus YPL209C, strain IPL1, active compounds read low
[66] = locus YPL256C, strain CLN2, active compounds read low
[67] = locus YPR025C, strain CCL1, active compounds read low
[68] = locus YPR106W, strain ISR1, active compounds read low
[69] = locus YPR111W, strain DBF20, active compounds read low
[70] = strain NNK1, active compounds read low
[71] = strain TSCII, active compounds read low

Measured: normalized growth

Cc1csc2ncnc(N3CCN(C(=O)Nc4ccc(SC(F)(F)F)cc4)CC3)c12
inactive: [1] 1.01 | [2] 0.991 | [3] 0.999 | [4] 1 | [5] 0.979 | [6] 0.982 | [7] 0.994 | [8] 1 | [9] 0.995 | [10] 1 | [11] 0.908 | [12] 0.988 | [13] 0.993 | [14] 1 | [15] 0.937 | [16] 0.902 | [17] 0.912 | [18] 1.01 | [19] 1 | [20] 1.01 | [21] 0.918 | [22] 0.994 | [23] 0.925 | [24] 0.963 | [25] 0.867 | [27] 0.866 | [28] 0.947 | [29] 0.927 | [30] 0.987 | [31] 0.868 | [32] 0.972 | [33] 0.88 | [34] 0.994 | [35] 0.65 | [36] 0.915 | [37] 0.931 | [38] 0.915 | [39] 0.903 | [40] 1 | [41] 0.977 | [43] 0.909 | [44] 0.905 | [45] 0.886 | [46] 0.999 | [47] 0.903 | [48] 1 | [49] 0.997 | [50] 0.898 | [51] 1 | [52] 0.895 | [53] 0.987 | [54] 1 | [55] 0.866 | [56] 0.996 | [57] 0.869 | [58] 0.864 | [59] 0.967 | [60] 0.825 | [61] 1 | [62] 0.915 | [63] 0.914 | [64] 0.9 | [65] 1 | [67] 0.998 | [68] 0.988 | [69] 0.987 | [70] 0.993 | [71] 0.983
active: [26] 0.818 | [42] 0.806 | [66] 0.845

Cc1onc(-c2c(Cl)cccc2Cl)c1C(=O)N1CCN(c2ncnc3scc(-c4ccccc4)c23)CC1
inactive: locus YAL013W, strain DEP1, active compounds read low 0.97 | locus YBR229C, strain ROT2, active compounds read low 1 | locus YCL061C, strain MRC1, active compounds read low 0.994 | [8] 0.979 | locus YDL134C, strain PPH21, active compounds read low 1 | locus YDR150W, strain NUM1, active compounds read low 0.94 | locus YEL061C, strain CIN8, active compounds read low 1.02 | locus YGR078C, strain PAC10, active compounds read low 1 | [26] 0.942 | locus YHR087W, strain rtc3, active compounds read low 1.01 | locus YJR043C, strain POL32, active compounds read low 0.977 | locus YJR075W, strain HOC1, active compounds read low 0.997 | locus YKL190W, strain CNB1, active compounds read low 1.01 | locus YLR039C, strain RIC1, active compounds read low 0.937 | locus YLR058C, strain SHM2 (second series), active compounds read low 1.01 | locus YLR085C, strain ARP6, active compounds read low 1.01 | locus YLR262C, strain YPT6, active compounds read low 0.962 | locus YML094W, strain GIM5, active compounds read low 1.01 | locus YMR219W, strain ESC1, active compounds read low 1.01 | locus YMR263W, strain SAP30, active compounds read low 0.967 | locus YNL128W, strain TEP1, active compounds read low 1.01 | locus YNL153C, strain GIM3, active compounds read low 0.999 | locus YNL298W, strain CLA4 (second series), active compounds read low 1.02 | locus YNL322C, strain KRE1, active compounds read low 1.01 | locus YNR030W, strain Alg12, active compounds read low 1.01 | locus YPL055C, strain LGE1, active compounds read low 1.02 | locus YPL241C, strain CIN2, active compounds read low 1.01 | locus YPR135W, strain CTF4, active compounds read low 0.923

Cc1csc2ncnc(N3CCN(C(=S)Nc4ccc(C(F)(F)F)cc4)CC3)c12
active: [42] 0.816
inactive: [1] 0.995 | [2] 0.987 | [3] 0.985 | [4] 1 | [5] 0.998 | [6] 1 | [7] 0.996 | [8] 0.985 | [9] 0.993 | [10] 0.996 | [11] 0.945 | [12] 1 | [13] 0.965 | [14] 0.994 | [15] 0.999 | [16] 0.926 | [17] 0.964 | [18] 0.99 | [19] 0.983 | [20] 0.996 | [21] 0.958 | [22] 0.993 | [23] 0.978 | [24] 0.999 | [25] 0.922 | [26] 0.919 | [27] 0.982 | [28] 1.02 | [29] 0.908 | [30] 1.01 | [31] 0.938 | [32] 0.92 | [33] 0.942 | [34] 0.995 | [35] 0.908 | [36] 1.02 | [37] 0.979 | [38] 0.968 | [39] 0.959 | [40] 0.996 | [41] 1.01 | [43] 0.95 | [44] 0.955 | [45] 0.94 | [46] 0.999 | [47] 0.954 | [48] 0.986 | [49] 0.989 | [50] 0.949 | [51] 0.997 | [52] 0.987 | [53] 0.991 | [54] 0.986 | [55] 0.958 | [56] 0.989 | [57] 0.933 | [58] 0.94 | [59] 1.01 | [60] 0.909 | [61] 0.998 | [62] 0.982 | [63] 0.932 | [64] 0.963 | [65] 0.977 | [66] 0.91 | [67] 0.984 | [68] 0.979 | [69] 0.978 | [70] 0.988 | [71] 1
